Assay results published in PubChem BioAssay AID588522 (NMMLSC, 2011).
The campaign covered roughly 1,700 compounds. About 20 (1%) were called active. The sample holds actives, similar compounds and a random draw of the others, so the mix is not that of the screen. Unmarked numbers belong to inactive results.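 How the source made its calls: active means inhibition above the screen-wide mean plus twice its standard deviation (cut at about 32% in these data); inactive means the rest.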

The molecules below were run on Candida albicans drug resistance protein 1 (Cdr1) expressed in S. cerevisiae (assay: Cdr1 pump blockade via Nile Red efflux – S. cerevisiae AD/CaCDR1, flow cytometry, cherry pick 1, singleplex, confirmation (AID 588522)). Settings: at 10 µM, hits give high values.

Q: Which inhibition does the source give for `CCCc1nnc(SCC(=O)Nc2ccc(C(=O)OCC)cc2)o1` here?
A: 0.53%

Q: Which inhibition does the source give for `CCCCCC(=O)Nc1ccc(C(=O)N/N=C/c2ccc([N+](=O)[O-])cc2)cc1` here?
A: 0.01%

Q: With `CC1CCc2c(sc(NC(=O)c3ccc(Cn4cc(Br)cn4)o3)c2C(N)=O)C1` (stereo unspecified) as the molecule, how does the inhibition read?
A: -0.03%

Q: For `O=C(Nc1ccc(NC(=O)c2cccs2)cc1)c1ccc2ccccc2c1`, which inhibition is on record?
A: 0.04%

Q: Which inhibition does the source give for `Cc1ccc2c(c1)NC(=O)[C@@]1(C)[C@@H](c3ccccc3)[C@H]3COc4ccc(Cl)cc4[C@@H]3N1C2=O` here?
A: 0.07%

Q: Which inhibition does the source give for `Cc1oc2cc3oc(=O)ccc3cc2c1C` here?
A: -0.1%

Q: With `Cc1cccc(NC(=O)COc2ccccc2C)n1` as the molecule, how does the inhibition read?
A: -0.06%

Q: How did the inhibition turn out when `O=C(CCCCCn1c(=O)[nH]c2ccccc2c1=O)NCCc1c[nH]c2ccccc12` was run?
A: -0.02%

Q: How did the inhibition turn out when `CC[n+]1cc(C)ccc1/C=C/c1ccc(N(C)C)cc1` was run?
A: 4.74%

Q: For `CCn1c(/C=C/c2ccc([N+](=O)[O-])o2)nc2ccccc2c1=O`, which inhibition is on record?
A: 0.83%

Q: For `CSCCC(NS(=O)(=O)c1ccc(C)cc1)C(=O)N1CCCC1` (stereo unspecified), which inhibition is on record?
A: -0.1%

Q: With `O=C(CSc1nnc(-c2cccnc2)n1Cc1ccco1)c1ccc(Cl)c(Cl)c1` as the molecule, how does the inhibition read?
A: -0.04%

Q: For `CCCCN1C(=O)/C(=C/C=C2/C=Cc3ccccc3N2CC)SC1=S`, which inhibition is on record?
A: -0.08%

Q: For `CCOC(=O)c1c(NC(=S)NC(=O)c2ccco2)sc2c1CCCC2`, which inhibition is on record?
A: -0.31%

Q: For `COc1ccc2[nH]c3c(C)c4cc[n+](C)cc4c(C)c3c2c1`, which inhibition is on record?
A: 0.08%

Q: For `O=C(Cc1ccc(Br)cc1)N1CCN(c2ccccn2)CC1`, which inhibition is on record?
A: -0.06%

Q: With `CC(C)C(=O)N1CCC2(CC1)Oc1ccc(F)cc1C(=O)C21CC(c2ccccc2)=NO1` (stereo unspecified) as the molecule, how does the inhibition read?
A: 0.01%

Q: Which inhibition does the source give for `CCCc1nc(N2CCN(C)CC2)c2sc(=S)n(-c3ccccc3)c2n1` here?
A: 0.07%

Q: How did the inhibition turn out when `CN1CCN(S(=O)(=O)c2ccc(NC(=S)NC(=O)C3CC3)cc2)CC1` was run?
A: -0.08%

Q: For `COc1ccc(C(=O)C2CCCN(Cc3cccn3-c3ccccn3)C2)c(C)c1` (stereo unspecified), which inhibition is on record?
A: 0.01%

Q: How did the inhibition turn out when `COc1ccc(S(=O)(=O)N2CCOC2CNC(=O)C(=O)NCc2ccc(F)cc2)cc1` (stereo unspecified) was run?
A: 0.04%

Q: Which inhibition does the source give for `CCNc1c(NS(=O)(=O)c2ccc(C3CCCCC3)cc2)c(=O)oc2ccccc12` here?
A: -0.2%

Q: Which inhibition does the source give for `CCOC(=O)CNC(=O)CSc1nnnn1-c1cc(C)ccc1C` here?
A: -0.03%

Q: `Cc1ccc(Cn2c(C)nc3c(c2=O)c2nc4ccccc4nc2n3Cc2ccco2)cc1` was tested. Which inhibition did it give?
A: 0.09%

Q: How did the inhibition turn out when `COc1cccc(-c2sc3ccc(OC)cc3c2-c2ccc(OCCN3CCCCC3)cc2)c1` was run?
A: 45.4% (active)

Q: Which inhibition does the source give for `NNC(=O)COc1ccc(C2SCCS2)cc1` here?
A: -0.06%

Q: For `Cc1ccc(Cn2nnc3c(=O)[nH]c(C4CCN(S(=O)(=O)/C=C/c5ccccc5)CC4)nc32)cc1`, which inhibition is on record?
A: -0.06%

Q: Which inhibition does the source give for `COc1ccc(NC(=S)N2CCc3cc(OC)c(OC)cc3C2)cc1` here?
A: 0.16%

Q: For `Cc1cc(C)cc(NC(=O)C(OC(=O)c2ccc(O)cc2)c2ccccc2)c1` (stereo unspecified), which inhibition is on record?
A: -0.12%

Q: How did the inhibition turn out when `O=C(Cn1c(COc2ccccc2)nc2ccccc21)Nc1cc(Cl)c(Cl)cc1Cl` was run?
A: 0.09%

Q: Which inhibition does the source give for `CCCCCCCCCCCCCCCC(=O)OC/C=C(C)/C=C/C=C(C)/C=C/C1=C(C)CCCC1(C)C` here?
A: 0.11%

Q: Which inhibition does the source give for `CCOc1ccc(C2/C(=C(/O)c3ccc4c(c3)CC(C)O4)C(=O)C(=O)N2CCCn2ccnc2)cc1` (stereo unspecified) here?
A: 0.05%

Q: With `O=C(OCc1ccc(-c2ccccc2)cc1)c1cccc(O)c1` as the molecule, how does the inhibition read?
A: 0.08%

Q: With `Cc1nn(C)cc1N1C(=O)c2cccc3c(N)ccc(c23)C1=O` as the molecule, how does the inhibition read?
A: -0.53%

Q: Which inhibition does the source give for `CC12CCC(C(=O)N(c3cccc(Cl)c3)C1=O)C2(C)C` (stereo unspecified) here?
A: 0.11%

Q: Which inhibition does the source give for `CCOc1ccccc1/C=c1\sc2nc(-c3ccco3)nn2c1=O` here?
A: 0.21%

Q: For `Cc1csc(NC(=O)c2ccc(-c3ccc(Cl)cc3Cl)o2)n1`, which inhibition is on record?
A: 0.16%

Q: How did the inhibition turn out when `O=C(CN1C(=O)C2C3CCC(C3)C2C1=O)Oc1ccc2ccccc2c1` (stereo unspecified) was run?
A: -0.01%

Q: Which inhibition does the source give for `COc1ccc(C(=O)NC2CC(C)(C)Cc3c2cnn3-c2ccccc2)c(OC)c1` (stereo unspecified) here?
A: -0.08%

Q: `Cc1ccc2[nH]c3c(=O)n(CC(=O)NCCc4ccc(Cl)cc4)ncc3c2c1` was tested. Which inhibition did it give?
A: 0.27%

Q: With `COc1ccccc1/C=C/C=N/n1c(-c2ccc(Cl)cc2Cl)n[nH]c1=S` as the molecule, how does the inhibition read?
A: 0.09%

Q: For `C/C(N)=C(/C#N)C(=O)COC(=O)c1cc(-c2cccc(Br)c2)nc2ccccc12`, which inhibition is on record?
A: 0.12%

Q: Which inhibition does the source give for `Cc1ccc(N=C2NC(=O)/C(=C/C=C/c3ccco3)S2)cc1C` here?
A: 0.36%

Q: `O=C(/C=C/c1c(Cl)cccc1Cl)NCc1ccccc1` was tested. Which inhibition did it give?
A: -0.01%

Q: How did the inhibition turn out when `COc1ccccc1CSc1ncc(-c2ccc([N+](=O)[O-])cc2)[nH]1` was run?
A: -0.02%

Q: For `Cc1c(CCOC(=O)CC23CC4CC(CC(C)(C4)C2)C3)sc[n+]1Cc1ccc([N+](=O)[O-])cc1`, which inhibition is on record?
A: 0.01%

Q: How did the inhibition turn out when `CCOc1ccc(/C=C2\SC(=S)N(NC(=O)c3ccncc3)C2=O)cc1OC` was run?
A: -0.06%

Q: For `CN(C)S(=O)(=O)c1cc(C(=O)Nc2ccn(C)n2)c(Cl)cc1Cl`, which inhibition is on record?
A: -0.51%

Q: `Cc1cc(C(=O)Nc2ccc(C)c(S(=O)(=O)N3CCOCC3)c2)c2ccccc2n1` was tested. Which inhibition did it give?
A: -0.08%

Q: With `COc1ccc(C(=O)NC2CCCc3c2cnn3-c2cccc(C)c2C)c(OC)n1` (stereo unspecified) as the molecule, how does the inhibition read?
A: -0.29%

Q: Which inhibition does the source give for `Cc1ccc(/C=C(\C#N)C(=O)Nc2cccc3ncccc23)o1` here?
A: -0.54%

Q: With `COc1ccc2sc(-c3ccccc3OC)c(-c3ccc(OCCN4CCCC4)cc3)c2c1` as the molecule, how does the inhibition read?
A: 4.57%

Q: Which inhibition does the source give for `COc1ccccc1NC(=O)C1CCCN1S(=O)(=O)c1ccc(Cl)cc1` (stereo unspecified) here?
A: -0.03%

Q: For `O=C(Cc1ccccc1)NCC1OCCc2ccccc21` (stereo unspecified), which inhibition is on record?
A: -0.03%

Q: Which inhibition does the source give for `O=C(NCc1ccccc1)C(=O)NCC1OCCN1S(=O)(=O)c1ccc(Br)cc1` (stereo unspecified) here?
A: -0.27%

Q: With `CN=C(c1ccccc1)c1c(C)cccc1C` as the molecule, how does the inhibition read?
A: 0.01%

Q: For `O=C(CNC(=O)c1ccc(-c2ccccc2)cc1)OCc1ccc(Cl)cc1`, which inhibition is on record?
A: 0.15%

Q: For `O=C1NC(=O)C2C1C(c1ccc([N+](=O)[O-])cc1)=NN2Cc1ccccc1` (stereo unspecified), which inhibition is on record?
A: 0.24%

Q: `CCOc1ccc2nc(Cl)c(C3CC(c4ccccc4)=NN3C(=O)c3cccs3)cc2c1` (stereo unspecified) was tested. Which inhibition did it give?
A: 0.11%

Q: With `CCc1ccc(NC(=O)Cn2ncn3c(cc4ccccc43)c2=O)cc1` as the molecule, how does the inhibition read?
A: -0.23%

Q: For `CCCCOc1ccc(C(=O)NCC(=O)OCC(=O)c2c(N)n(C)c(=O)n(C)c2=O)cc1`, which inhibition is on record?
A: 106% (active)

Q: How did the inhibition turn out when `COc1ccc(C(=O)NC(=S)Nc2ccc(N3CCCC3)cc2)cc1OC` was run?
A: -0.15%

Q: Which inhibition does the source give for `CC(/C=N/NC(=O)c1cc(-c2ccc3ccccc3c2)n[nH]1)=C\c1ccco1` here?
A: -0.15%

Q: `COc1ccc(/C=C(\C#N)c2c[nH]c3ccccc23)cc1` was tested. Which inhibition did it give?
A: -0.2%

Q: Which inhibition does the source give for `CC(/C=C/c1ccccc1)=N\NC(=O)C1CC1(C)c1ccccc1` (stereo unspecified) here?
A: -0.03%

Q: With `CCNC(=O)c1c(O)c2cccc3c2n(c1=O)CC3` as the molecule, how does the inhibition read?
A: -0.08%

Q: With `Cc1nn(C)cc1C(=O)Nc1ccccc1Br` as the molecule, how does the inhibition read?
A: -0.09%

Q: For `Cc1ccc(OCc2cc(C(=O)N(C)CCc3ccccc3)no2)cc1C`, which inhibition is on record?
A: -0.15%

Q: For `O=S(=O)(c1ccccc1)N1CCc2ccccc21`, which inhibition is on record?
A: 0.54%

Q: `C=CCC[C@@H](Cc1ccc(F)cc1)C(=O)OC[C@H](Cc1c[nH]c2ccccc12)NC(=O)[C@@H](CC=C)CC(=O)N(CCO)Cc1ccccc1` was tested. Which inhibition did it give?
A: 0.17%

Q: `C[n+]1ccc(/C=C/c2c[nH]c3ccccc23)cc1` was tested. Which inhibition did it give?
A: 3.85%

Q: How did the inhibition turn out when `COc1cccc(NC(=O)CN(C)C(=O)/C=C/c2cc(OC)ccc2OC)c1` was run?
A: -0.15%

Q: How did the inhibition turn out when `CSCCC(NC(=O)COc1ccccc1)C(=O)OCCOc1ccc(Br)cc1` (stereo unspecified) was run?
A: -0.03%

Q: With `Cc1nc2c(C(=O)NCc3ccc4c(c3)OCO4)c[nH]n2c(=O)c1Cc1ccccc1F` as the molecule, how does the inhibition read?
A: -0.08%

Q: `Cc1cc(/C=N/NC(=O)CC2(C)OCCO2)c(C)n1-c1ccc(Cl)c(Cl)c1` was tested. Which inhibition did it give?
A: 0.13%

Q: Which inhibition does the source give for `COc1ccc(-c2sc3ccccc3c2-c2ccc(OCCN3CCOCC3)cc2)cc1` here?
A: -0.26%
